From PubChem BioAssay (Tox21)
A number with no mark means an inactive call. Inconclusive results are not listed. A call without a number means that no potency is given here. The source made the active and inactive calls. Unless noted, the call rests on the fitted dose curve; in most records, active means well fitted curve in the direction sought with a large enough effect in the repeat runs; inconclusive means weak or mixed curves; inactive means no such curve, though single readings can be large; an effect the other way counts as inactive or inconclusive.

Assays:
[1] = qHTS assay for small molecules that induce genotoxicity in human embryonic kidney cells expressing luciferase-tagged ATAD5 (AID 651632); further: nearly all actives have a fitted effect of over 15% in size
Method in brief: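 ATAD5-luc HEK293T, 2,000 cells/well; cpd or DMSO pin-transferred; 16 hr, 37C/5% CO2; Amplite 30 min RT; luminescence.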

[2] = qHTS assay for small molecule agonists of the p53 signaling pathway - cell viability (AID 651633; calls by dose curve; further: nearly all actives have a fitted effect of over 30% in size; further: potency means the concentration at half of the fitted maximal effect;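 on activity change, negative = cytotoxicity: p53RE-bla HCT reporter cells with a stable beta-lactamase p53 reporter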)
Method in brief: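 Viability counter-read: CellTiter-Glo luminescence (30 min, room temperature) in the same p53RE-bla plates. These plates had been exposed to compounds for 16 h at 37 C.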

[3] = qHTS assay for small molecule disruptors of the mitochondrial membrane potential - cell viability (AID 720634; calls by dose curve;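 further: human HepG2 liver cancer cells; nearly all actives have a fitted effect of over 20% in size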)
Method in brief: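 Cells: HepG2, 2,000/well, attached overnight. Compound 1 hr, 37 C/5% CO2. +m-MPI dye, +CellTiter-Glo 30 min RT. Readout: luminescence (ATP).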

[4] = qHTS assay for small molecule disruptors of the mitochondrial membrane potential (AID 720635); further: potency means the concentration at half of the fitted maximal effect
Method in brief: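 Mitochondrial membrane potential tracked with Mito-MPS dye, red aggregates (ex 540/em 590 nm) against green monomers (ex 490/em 535 nm). Compound treatment 1 hr at 37C, dye 30 min in HepG2.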

[5] = qHTS assay to test for compound auto fluorescence at 590 nm (red) in HepG2 cells (AID 720674)
Method in brief: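 1 hr compound incubation on HepG2 cells, 37 C, 5% CO2; plate read ex 540 nm / em 590 nm; intensities reported as Rose Bengal sodium equivalents.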

[6] = qHTS assay to test for compound auto fluorescence at 535 nm (green) in HepG2 cells (AID 720675)
[7] = qHTS assay to test for compound auto fluorescence at 460 nm (blue) in HEK293 cells (AID 720678)
Method in brief: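 HEK293 cells (2,000/well, medium with 10% dialyzed FBS) attached 4-5 hr, then exposed to compound overnight at 37C, 5% CO2. Blue fluorescence read at 405/460 nm, with triamterene as reference fluorophore.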

[8] = qHTS assay to test for compound auto fluorescence at 590 nm (red) in HEK293 cells (AID 720679)
Method in brief: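 HEK293 cells (2,000/well, 10% dialyzed FBS) attached 4-5 hr, then dosed with compound or DMSO and incubated overnight at 37C, 5% CO2. Red fluorescence read at 540/590 nm, Rose Bengal sodium as reference fluorophore.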

[9] = qHTS assay to test for compound auto fluorescence at 535 nm (green) in HEK293 cells (AID 720680)
[10] = qHTS assay to test for compound auto fluorescence at 460 nm (blue) in HEK293 cell free culture (AID 720681)
Method in brief: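 Blue fluorescence (Ex 405/Em 460 nm, triamterene-equivalent) was read immediately after pin transfer of compound or DMSO into medium (DMEM, 10% FBS) without cells.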

[11] = qHTS assay to test for compound auto fluorescence at 535 nm (green) in HEK293 cell free culture (AID 720682)
Method in brief: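 Measurement is a direct plate read of green fluorescence (485 nm in, 535 nm out) after compound addition to serum-supplemented DMEM lacking cells, with fluorescein used to express intensities.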

[12] = qHTS assay to test for compound auto fluorescence at 590 nm (red) in HepG2 cell free culture (AID 720684)
Method in brief: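 Steps: dispense MEM/10% FBS medium, no cells; pin compound or DMSO vehicle; read red channel, Ex/Em 540/590 nm. Output given as Rose Bengal sodium equivalents.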

[13] = qHTS assay to test for compound auto fluorescence at 460 nm (blue) in HepG2 cell free culture (AID 720685)
Method in brief: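 Compound (23 nL) or DMSO pinned into cell-free MEM with 10% FBS; blue fluorescence read at 405/460 nm excitation/emission, expressed as auto-fluorescence equivalency to triamterene.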

[14] = qHTS assay to test for compound auto fluorescence at 535 nm (green) in HepG2 cell free culture (AID 720686)
[15] = qHTS assay to test for compound auto fluorescence at 460 nm (blue) in HepG2 cells (AID 720687)
Method in brief: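 Blue-channel autofluorescence (Ex/Em 405/460 nm, triamterene-equivalent) was measured after 1 hr compound exposure at 37 C, 5% CO2. Cells were HepG2, plated overnight at 37 C in MEM plus 10% FBS.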

[16] = qHTS assay for small molecules that induce genotoxicity in human embryonic kidney cells expressing luciferase-tagged ATAD5 - cell viability (AID 651634; calls by dose curve; further: nearly all actives have a fitted effect of over 25% in size; further: potency means the concentration at half of the fitted maximal effect)
Method in brief: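 Fluorescence from CellTiter-Fluor, reporting protease activity within live cells, served as the viability read-out. HEK293T cells carrying luciferase-tagged ATAD5 had been treated with compound for 15.5 hr at 37C.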

[17] = qHTS assay to test for compound auto fluorescence at 590 nm (red) in HEK293 cell free culture (AID 720683)
Method in brief: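 Red-channel autofluorescence of compounds in culture medium (DMEM, 10% FBS), no cells, measured at 540/590 nm. Rose Bengal sodium is the reference fluorophore for equivalence.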

[18] = molecular target: Glucocorticoid receptor (Homo sapiens) (UniProt P04150); experiment: qHTS assay to identify small molecule agonists of the glucocorticoid receptor (GR) signaling pathway (AID 720691; active means well fitted activation curve with a large enough effect in the signal ratio in the repeat runs, not every such curve was filed as active; the % refers to the signal ratio); conditions: GR-bla HeLa, beta-lactamase reporter ratio, 18 h; activation: at 62.4 µM (top of the series) unless noted
Sequence of Glucocorticoid receptor (Homo sapiens) (P04150 whole entry, looked up): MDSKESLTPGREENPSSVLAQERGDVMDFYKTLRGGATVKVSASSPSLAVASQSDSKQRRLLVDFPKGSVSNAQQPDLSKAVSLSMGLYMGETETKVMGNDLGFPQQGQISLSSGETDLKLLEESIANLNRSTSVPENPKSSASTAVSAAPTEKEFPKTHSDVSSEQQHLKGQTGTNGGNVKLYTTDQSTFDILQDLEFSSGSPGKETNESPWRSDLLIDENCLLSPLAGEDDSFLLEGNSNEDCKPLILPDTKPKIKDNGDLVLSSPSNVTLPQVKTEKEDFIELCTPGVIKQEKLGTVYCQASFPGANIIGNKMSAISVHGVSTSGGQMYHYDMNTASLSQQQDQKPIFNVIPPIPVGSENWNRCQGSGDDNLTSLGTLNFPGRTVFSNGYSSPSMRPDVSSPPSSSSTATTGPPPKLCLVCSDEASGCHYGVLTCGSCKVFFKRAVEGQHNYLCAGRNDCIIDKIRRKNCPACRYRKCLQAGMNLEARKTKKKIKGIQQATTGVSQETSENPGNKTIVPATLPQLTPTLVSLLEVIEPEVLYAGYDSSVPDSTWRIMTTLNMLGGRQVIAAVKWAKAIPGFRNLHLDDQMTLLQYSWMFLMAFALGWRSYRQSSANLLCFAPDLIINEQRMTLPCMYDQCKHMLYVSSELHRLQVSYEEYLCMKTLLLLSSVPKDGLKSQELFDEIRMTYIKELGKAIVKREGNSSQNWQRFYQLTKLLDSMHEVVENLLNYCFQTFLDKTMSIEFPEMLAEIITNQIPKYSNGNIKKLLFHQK
Method in brief: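 Fluorescence intensity from LiveBLAzer B/G FRET substrate (2 h, room temperature) reports beta-lactamase expression driven by the glucocorticoid response element in GR-bla HeLa cells after 18 h compound exposure at 37 C.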

[19] = molecular target: Glucocorticoid receptor (Homo sapiens) (UniProt P04150); experiment: qHTS assay to identify small molecule antagonists of the glucocorticoid receptor (GR) signaling pathway (AID 720692; active means well fitted inhibition curve with a large enough effect in the signal ratio in the repeat runs, not every such curve was filed as active; the % refers to the signal ratio)
Method in brief: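 HeLa GR-bla cells; cmpd + dex 5 nM final, 18 h 37 C; LiveBLAzer B/G FRET substrate 2 h RT; fluorescence intensity read. Antagonist mode, qHTS.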

C=C(C)C(=O)OCCO
Potency [1]: inactive | Potency [2]: inactive | Potency [3]: inactive | Potency [4]: inactive | Potency [5]: inactive | Potency [6]: inactive | outcome [7]: inactive | Potency [8]: inactive | outcome [9]: inactive | outcome [10]: inactive | outcome [11]: inactive | Potency [12]: inactive | outcome [13]: inactive | Potency [14]: inactive | outcome [15]: inactive

CC(C)=CCC/C(C)=C/CC/C(C)=C/CO
Potency [1]: inactive | Potency [2]: 68.6 µM (active) | Potency [16]: inactive | Potency [3]: inactive | Potency [5]: inactive | Potency [6]: inactive | Potency [8]: inactive | outcome [9]: inactive | outcome [10]: inactive | outcome [11]: inactive | Potency [17]: inactive | Potency [12]: inactive | outcome [13]: inactive | Potency [14]: inactive | outcome [15]: inactive

CCO[Si](CCCCl)(OCC)OCC
Potency [1]: inactive | Potency [2]: inactive | Potency [3]: inactive | Potency [4]: 48.1 µM (active) | Potency [5]: inactive | Potency [6]: inactive | Potency [8]: inactive | outcome [9]: inactive | outcome [10]: inactive | Potency [17]: inactive | Potency [12]: inactive | outcome [13]: inactive | Potency [14]: inactive | outcome [15]: inactive | Potency [18]: inactive | Potency [19]: inactive

CCCCCCCC#N
Potency [1]: inactive | Potency [2]: inactive | Potency [3]: inactive | Potency [4]: inactive | Potency [5]: inactive | Potency [6]: inactive | outcome [7]: inactive | Potency [8]: inactive | outcome [9]: inactive | outcome [10]: inactive | outcome [11]: inactive | Potency [17]: inactive | Potency [12]: inactive | outcome [13]: inactive | Potency [14]: inactive | Potency [19]: inactive

OC(CN1CCC(Cc2ccc(F)cc2)CC1)c1ccc(Cl)cc1 (configuration not stated)
Potency [1]: inactive | Potency [2]: inactive | Potency [16]: inactive | Potency [3]: inactive | Potency [5]: inactive | Potency [6]: inactive | Potency [8]: inactive | outcome [9]: inactive | outcome [10]: inactive | outcome [11]: inactive | Potency [12]: inactive | outcome [13]: inactive | Potency [18]: inactive | Potency [19]: inactive

S=C([S-])NCCNC(=S)[S-].[Mn+2]
Potency [1]: inactive | Potency [2]: inactive | Potency [3]: inactive | Potency [5]: inactive | Potency [6]: inactive | Potency [8]: inactive | outcome [9]: inactive | outcome [10]: inactive | Potency [17]: inactive | Potency [12]: inactive | outcome [13]: inactive | Potency [14]: inactive | outcome [15]: inactive | Potency [18]: inactive

CC(CSC(=O)c1ccccc1)C(=O)N1C[C@@H](Sc2ccccc2)C[C@H]1C(=O)O (some centres not stated)
Potency [1]: inactive | Potency [2]: inactive | Potency [3]: inactive | Potency [4]: inactive | Potency [5]: inactive | Potency [6]: inactive | Potency [8]: inactive | outcome [9]: inactive | outcome [10]: inactive | outcome [11]: inactive | Potency [17]: inactive | Potency [12]: inactive | outcome [13]: inactive | Potency [14]: inactive | outcome [15]: inactive | Potency [18]: inactive | Potency [19]: inactive

CCOC(=O)NCCOc1ccc(Oc2ccccc2)cc1
Potency [1]: inactive | Potency [16]: inactive | Potency [4]: 27.3 µM (active) | Potency [6]: inactive | outcome [7]: inactive | Potency [8]: inactive | outcome [9]: inactive | outcome [10]: inactive | outcome [11]: inactive | Potency [17]: inactive | Potency [12]: inactive | outcome [13]: inactive | outcome [15]: inactive

OC(C#CCN1CCCC1)(c1ccccc1)c1ccccc1
Potency [1]: inactive | Potency [16]: inactive | Potency [3]: inactive | Potency [5]: inactive | Potency [6]: inactive | outcome [7]: inactive | Potency [8]: inactive | outcome [9]: inactive | outcome [10]: inactive | outcome [11]: inactive | Potency [17]: inactive | Potency [12]: inactive | outcome [13]: inactive | outcome [15]: inactive | Potency [18]: inactive

CN(C)CCN(Cc1ccc(Cl)cc1)c1ccccn1
Potency [1]: inactive | Potency [16]: inactive | Potency [3]: inactive | fluorescence, relative to Rose Bengal [5]: 0.0058% [at 18.6 µM] | fluorescence, % of fluorescein control [6]: 0.0171% [at 18.6 µM] | fluorescence, % of triamterene [7]: 0.037% [at 18.6 µM] | fluorescence, % of fluorescent control [8]: -0.0077% [at 18.6 µM] | fluorescence, % of fluorescein [9]: 0.0009% [at 18.6 µM] | fluorescence, % of fluorescent control [10]: -0.0429% [at 18.6 µM] | activity change [11]: 2e-05% [at 18.6 µM] | fluorescence, % of fluorescent control [17]: -0.237% [at 18.6 µM] | fluorescence, % of Rose Bengal [12]: 0.0021% [at 18.6 µM] | fluorescence, % of fluorescent control [13]: 0.027% [at 18.6 µM] | fluorescence, % of fluorescein control [14]: -0.14% [at 18.6 µM] | fluorescence, % of fluorescent control [15]: -0.0264% [at 18.6 µM] | Potency [18]: inactive | Potency [19]: inactive

CN(C)c1ccc(/C=C/c2ccc([N+](=O)[O-])cc2)cc1
activity change, negative = cytotoxicity [2]: -6.1% [at 8.08 µM] | activity, negative = cytotoxicity [16]: 49.6% [at 8.08 µM] | activity change, negative = cytotoxicity [3]: -8.24% [at 8.08 µM] | fluorescence, relative to Rose Bengal [5]: 0% [at 3.72 µM] | fluorescence, % of fluorescein control [6]: -0.0437% [at 3.72 µM] | fluorescence, % of triamterene [7]: 0.0267% [at 3.72 µM] | fluorescence, % of fluorescent control [8]: 0.111% [at 3.72 µM] | fluorescence, % of fluorescein [9]: 0.0174% [at 3.72 µM] | fluorescence, % of fluorescent control [10]: -0.202% [at 3.72 µM] | activity change [11]: -0.151% [at 3.72 µM] | fluorescence, % of fluorescent control [17]: -0.187% [at 3.72 µM] | fluorescence, % of Rose Bengal [12]: -0.037% [at 3.72 µM] | fluorescence, % of fluorescent control [13]: -0.0827% [at 3.72 µM] | fluorescence, % of fluorescent control [15]: -0.0831% [at 3.72 µM]

CCOc1ccc(N=Nc2ccc(/C=C/c3ccc(N=Nc4ccc(OCC)cc4)cc3S(=O)(=O)O)c(S(=O)(=O)O)c2)cc1
Potency [1]: inactive | Potency [16]: 42.6 µM (active) | Potency [3]: inactive | Potency [5]: inactive | Potency [6]: inactive | outcome [7]: inactive | Potency [8]: inactive | outcome [9]: inactive | outcome [11]: inactive | Potency [17]: inactive | Potency [12]: inactive | outcome [13]: inactive | Potency [14]: inactive | outcome [15]: inactive | Potency [18]: inactive | Potency [19]: inactive

CNCCCCOc1ccccc1Cc1ccccc1
Potency [1]: inactive | Potency [3]: inactive | Potency [5]: inactive | Potency [6]: inactive | outcome [7]: inactive | Potency [8]: inactive | outcome [9]: inactive | outcome [10]: inactive | outcome [11]: inactive | Potency [17]: inactive | Potency [12]: inactive | outcome [13]: inactive | Potency [14]: inactive | outcome [15]: inactive | Potency [18]: inactive
